A selection: hits, their analogues and other compounds. The true share with any hit is near 3.4%.
PP5 primary – PP5 (human) phosphatase inhibition; purified PP5c, OMFP substrate fluorescence; AID 1987; inhibition, % at 6.7 µM; P53041; actives 0.18% (n = 320,000);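 active = inhibition above the campaign's mean inhibition across all tested compounds plus 3 SD, cut at about 9.5% in these data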
Target sequence (P53041 whole entry, looked up): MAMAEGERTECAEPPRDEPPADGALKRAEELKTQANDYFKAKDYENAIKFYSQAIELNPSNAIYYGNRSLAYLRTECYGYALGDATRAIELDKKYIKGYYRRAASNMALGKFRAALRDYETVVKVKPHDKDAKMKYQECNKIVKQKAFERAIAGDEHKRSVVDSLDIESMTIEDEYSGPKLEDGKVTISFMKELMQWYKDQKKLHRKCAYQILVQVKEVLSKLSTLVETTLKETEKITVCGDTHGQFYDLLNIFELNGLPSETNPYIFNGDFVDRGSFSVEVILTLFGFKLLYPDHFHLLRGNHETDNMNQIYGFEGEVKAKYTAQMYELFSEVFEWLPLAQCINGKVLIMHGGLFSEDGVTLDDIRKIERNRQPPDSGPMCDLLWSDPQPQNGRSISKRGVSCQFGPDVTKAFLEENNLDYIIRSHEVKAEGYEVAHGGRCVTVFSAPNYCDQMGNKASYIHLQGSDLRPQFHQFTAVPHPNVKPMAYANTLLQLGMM
PP1 inh – PP1-alpha (human) inhibition in PP5 counter-screen; P62136; purified PP1alpha, OMFP fluorescence; inhibition, % at 6.7 µM; actives 0.9% (n = 320,000); AID 2235;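 active = inhibition above the mean inhibition of all tested compounds plus 3 SD, computed separately for each screening campaign, cut at about 15% in these data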
PAFAH2 FP inh – inhibitors of human PAFAH2 | Q99487 | actives 0.99% (n = 340,000) | inhibition, % at 3.39 µM | AID 492956 | recombinant PAFAH2, FP-rhodamine activity probe, fluorescence polarization;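 active = inhibition above the mean over all tested compounds plus 3 SD, cut at about 30% in these data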;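 also: inhibitors block probe labeling of enzyme so polarization drops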
pPAFAH FP inh – inhibitors of human plasma PAF acetylhydrolase (pPAFAH); Q13093; recombinant pPAFAH, FP-rhodamine probe fluorescence polarization; inhibition, % at 3.39 µM; actives 1.5% (n = 330,000);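 active = inhibition above the mean inhibition across the screen plus 3 SD, cut at about 25% in these data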;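 also: inhibitors block binding of the rhodamine activity-based probe so polarization drops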
PAFAH1B2 FP inh – blocks human PAF acetylhydrolase 1b catalytic subunit 2; P68402; recombinant PAFAH1B2, FP-rhodamine activity probe, fluorescence polarization; inhibition, % at 3.39 µM; actives 1.2% (n = 340,000);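 active = inhibition above the mean of all tested compounds plus 3 SD, cut at about 24% in these data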
Target sequence (P68402 whole entry, looked up): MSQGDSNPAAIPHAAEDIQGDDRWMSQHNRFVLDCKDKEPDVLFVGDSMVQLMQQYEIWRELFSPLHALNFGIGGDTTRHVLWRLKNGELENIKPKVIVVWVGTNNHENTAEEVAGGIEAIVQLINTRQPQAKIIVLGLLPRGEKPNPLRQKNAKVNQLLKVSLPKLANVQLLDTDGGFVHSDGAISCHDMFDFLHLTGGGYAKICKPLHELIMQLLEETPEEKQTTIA
PAFAH1B3 FP inh – inhibitors of human PAFAH1B3. inhibition, % at 3.39 µM. recombinant PAFAH1B3, FP-rhodamine probe, fluorescence polarization. actives 0.28% (n = 340,000);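 active = inhibition above the screen-wide average of all tested compounds plus 3 SD, cut at about 25% in these data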
Of the large screens only hits and unclear results are named; the others gave an inactive call.

CC(C)(C)c1sc(N)nc1-c1ccccc1	PAFAH1B2 FP inh 26.9
COc1cccc(C(=O)OCC(=O)NC23CC4CC(CC(C4)C2)C3)c1	PAFAH2 FP inh 81.6, pPAFAH FP inh 26.7 (no result: PP5 primary, PP1 inh)
COc1cccc(/C=N/NC(=O)Cn2cnc3c2c(=O)n(C)c(=O)n3C)c1OC	none (no result: PAFAH2 FP inh, PAFAH1B2 FP inh, PAFAH1B3 FP inh)
Cc1ccc2nc(NC(=O)c3ccc(OCC4CCCO4)cc3)sc2c1 (stereo not drawn)	pPAFAH FP inh 27
Cc1c(C(=O)c2ccc([N+](=O)[O-])cc2)c(=O)n(C)c(=O)n1C	none
CC12COC3(P(=O)(c4ccccc4)c4ccccc4)CC1CCC23CP(=O)(c1ccccc1)c1ccccc1 (stereo not drawn)	none
CCc1nnc(SCC(=O)Nc2nnc(C)s2)n1CC1CCCO1 (stereo not drawn)	none
O=C(O)c1ccccc1NS(=O)(=O)c1ccc(N/N=C/c2cccc(O)c2O)c([N+](=O)[O-])c1	PAFAH2 FP inh 63.3, PAFAH1B2 FP inh 44.0, PAFAH1B3 FP inh 47.9 (no result: PP5 primary, PP1 inh, pPAFAH FP inh)
COc1cc(C(=O)c2cocc2C(=O)c2ccc3c(c2)OCO3)cc(OC)c1OC	none
Cc1ccc(/C=N/Nc2nncn2N)cc1	none
COc1cccc(-c2coc3c(C)c4oc(=O)c(CCC(=O)O)c(C)c4cc23)c1	pPAFAH FP inh 24.9
COC(=O)c1ccc(CSc2nnc(NC(=O)C3CC(=O)N(c4ccc5c(c4)OCCO5)C3)s2)cc1 (stereo not drawn)	PP1 inh 15.3
COc1ccccc1C(=O)Nc1ccc(S(=O)(=O)N(C)c2ccccc2)cc1	none
Cc1ccc(Cl)cc1NC(=O)COC(=O)c1ccc(N2CCCC2)c([N+](=O)[O-])c1	none (no result: PAFAH2 FP inh, PAFAH1B2 FP inh, PAFAH1B3 FP inh)
CCc1cccc(Nc2cnn(C34C[C@@H]5C[C@@H](CC(CC(=O)O)(C5)C3)C4)c(=O)c2Cl)c1	PAFAH1B2 FP inh 32
Cc1nn2c(=O)cc(CSCC(=O)Nc3ccccc3F)nc2s1	none
CC(=O)Nc1ccc(C(=O)OCC(=O)c2ccc(C)c([N+](=O)[O-])c2)cc1	PAFAH2 FP inh 33.1
Cc1ccc(NS(=O)(=O)c2ccc3c(c2)NC(=O)CCS3)c(C)c1	pPAFAH FP inh 30.3
CSc1nnc(-c2cnccn2)n1C	none
Cc1ccc(S(=O)(=O)Nc2nc(C)c(C(=O)NNS(=O)(=O)c3cc(C)ccc3C)s2)cc1	PAFAH1B2 FP inh 28
O=C(O)C1=C[C@H](c2ccc(C(F)(F)F)cc2)C[C@H](OCc2ccc(CO)cc2)O1	PAFAH1B2 FP inh 40
O=c1[nH]c(C2CCN(S(=O)(=O)c3ccc4c(c3)OCCO4)CC2)nc2c1nnn2Cc1c(F)cccc1Cl	PP1 inh 16.9
O=C(NCc1ccc(F)cc1)C1CCCN(S(=O)(=O)c2ccc(Br)s2)C1 (stereo not drawn)	none
O=C(Nc1ccccc1C(F)(F)F)c1cc(-c2ccccc2O)on1	PP1 inh 16.1
CC(=O)c1ccc(Nc2nc3ccccc3nc2NS(=O)(=O)c2cccs2)cc1	pPAFAH FP inh 26.9
COc1ccc(N2CCN(c3ncnc4scc(-c5ccc(C)cc5)c34)CC2)cc1	none
COc1ccc(/C=C/C(=O)OCc2cc(=O)n3c(n2)sc2ccccc23)cc1	none
CCOC(=O)C1(C)C=C(Nc2ccc(OCC)cc2)C(=O)N1c1ccccc1 (stereo not drawn)	none
CCOc1ccc(OCCC(=O)OCC(=O)NC2CCCC2)cc1	pPAFAH FP inh 30
CC(C)c1ccc(/C=N/NC(=O)C2CCCC2)cc1	none
O=C(CN1C(=O)NC2(CCCCCCC2)C1=O)N1CCc2ccccc2C1	none
O=C(O)/C=C/C(=O)Nc1cccnc1	none
CCOc1ccc2[nH]c(=O)c(=O)[nH]c2c1	none
COc1ccc(Nc2nc3ccccc3nc2NS(=O)(=O)c2ccc(NC(C)=O)cc2)cc1	pPAFAH FP inh 26.7
COC(=O)CC1=C(C(=O)OC)C(c2ccc3c(c2)OCO3)C(C#N)=C(N)O1 (stereo not drawn)	none
S=C(c1ccccc1)N(c1ccccc1)c1ccccc1	PAFAH1B2 FP inh 37.5
O=c1c2cc(NC(=S)NC3CCCCC3)ccc2nc2n1CCCCC2	PAFAH1B2 FP inh 27.9
CCOC(=O)CN1CCC(c2cc(-c3ccc(Cl)cc3)n[nH]2)CC1	pPAFAH FP inh 31.1
Cc1cc(C)cc(NC(=O)Nc2cnccn2)c1	none
O=S(=O)(Nc1ccccc1)c1ccc(S(=O)(=O)N2CCCC2)cc1	pPAFAH FP inh 26.8
COc1ccc(-n2nc(C(=O)NCC(=O)N3CCN(c4ccc(F)cc4)CC3)c3ccccc3c2=O)c(OC)c1	none
CCn1c(-c2ccc(C)cc2)nn(CC(=O)NCCc2ccccc2)c1=S	none
O=C(Cc1ccccc1F)Nc1cc(Cl)ccc1N1CCCC1	none
CC(C)Cc1nc2ccc(N)cc2[nH]1	none
CSc1nc(Oc2ccc(F)cc2)c2ccccc2n1	none
Cn1nccc1C(=O)Nc1ccn(C23CC4CC(CC(C4)C2)C3)n1	PAFAH1B2 FP inh 24.4
CCc1nc2ccc(C(=O)Nc3ccc(NC(C)=O)cc3)cc2nc1CC	none
COc1cccc(OC)c1OC(=O)c1cnccn1	none
CCOC(=O)c1c(NC(=O)CSc2nnc(C)c(=O)[nH]2)sc(C)c1-c1ccc(C)cc1	pPAFAH FP inh 29
CCCNC(=O)NC(=O)COC(=O)/C=C/c1cc(Br)ccc1F	none
Cc1ncc(C[n+]2csc(CCOC(=O)C34CC5CC(CC(C5)C3)C4)c2C)c(N)n1	none
Cc1ccc(CNC(=O)N[C@@H](Cc2ccccc2)C(=O)O)cc1	PAFAH1B2 FP inh 26
Cc1cc(C)c2nc(NNC(=O)c3cc(=O)c4ccccc4o3)sc2c1	pPAFAH FP inh 26.1
Cc1cccc2cc(/C=N/Nc3ccc(C(=O)O)cc3)c(Cl)nc12	pPAFAH FP inh 28.4
COc1ccc(Oc2cn[nH]c2-c2ccc(O)cc2O)cc1	none
CSCCC(NS(=O)(=O)c1ccc(Cl)cc1)C(=O)OCC(=O)NC1CC1 (stereo not drawn)	none
c1ccc2c(c1)CCN(Cc1nnnn1Cc1ccc3c(c1)OCO3)C2	none

High-throughput results: PubChem BioAssay, The Scripps Research Institute Molecular Screening Center
